Assay outcomes as filed in PubChem BioAssay.
The list is not random: actives were taken first. Their share in the collection is about 2%.
PKD1 inh – blocks activity of human protein kinase D1 | Q15139 | PKD1 kinase fluorescence polarization assay | inhibition, % (test concentration not listed) | hit rate 0.056% among 200,000; in the data active means inhibition above about 50%
Arbovirus inh – blocks arbovirus infection; arbovirus infection cell-based antiviral screen; inhibition, % at 10 µM; hit rate 0.37% among 200,000; in the data active means inhibition above about 30%
Hsp70 act – switches on Hsp70 transcription; activation, % at 10 µM; hit rate 0.04% among 200,000; AID 1203; HeLa Hsp70 promoter luciferase reporter, luminescence; scaled: vehicle 0, proteasome-inhibitor control 100%;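 active means activation above the mean across all tested compounds plus 3 SD, cutoff set per campaign, cut at about 5.5% in these data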;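 further: 100% = MG132 at 30 µM as the positive control and 0% = DMSO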
Efa HMGR inh – inhibitors of class II HMG-CoA reductase from Enterococcus faecalis; purified E. faecalis HMGR, NADPH absorbance 340 nm kinetic; inhibition, % at 10 µM; hit rate 0.41% among 190,000;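 active means inhibition above a set limit, the median over all tested compounds plus 3 SD, cut at about 9.5% in these data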;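 further: enzyme runs in reverse so mevalonate oxidation gives rising NADPH absorbance; 0% = complete reaction with DMSO and 100% = background rate lacking mevalonate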
Wee1 stabilizer – human Wee1 degradation inhibition, primary screen; reporter increase, % at 5 µM; hit rate 1.2% among 220,000; HeLa Luc-Wee1K328M stability, luciferase luminescence; 100% = proteasome inhibitor MG132 effect; AID 1321;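 active means activation above the mean of all tested compounds plus 3 SD, set per screening run, cut at about 8.8% in these data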;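 further: cells exposed to compound for 20 h before luminescence read; 0% = DMSO alone and 100% = MG132 at 30 µM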
Target sequence (P30291 whole entry K328M): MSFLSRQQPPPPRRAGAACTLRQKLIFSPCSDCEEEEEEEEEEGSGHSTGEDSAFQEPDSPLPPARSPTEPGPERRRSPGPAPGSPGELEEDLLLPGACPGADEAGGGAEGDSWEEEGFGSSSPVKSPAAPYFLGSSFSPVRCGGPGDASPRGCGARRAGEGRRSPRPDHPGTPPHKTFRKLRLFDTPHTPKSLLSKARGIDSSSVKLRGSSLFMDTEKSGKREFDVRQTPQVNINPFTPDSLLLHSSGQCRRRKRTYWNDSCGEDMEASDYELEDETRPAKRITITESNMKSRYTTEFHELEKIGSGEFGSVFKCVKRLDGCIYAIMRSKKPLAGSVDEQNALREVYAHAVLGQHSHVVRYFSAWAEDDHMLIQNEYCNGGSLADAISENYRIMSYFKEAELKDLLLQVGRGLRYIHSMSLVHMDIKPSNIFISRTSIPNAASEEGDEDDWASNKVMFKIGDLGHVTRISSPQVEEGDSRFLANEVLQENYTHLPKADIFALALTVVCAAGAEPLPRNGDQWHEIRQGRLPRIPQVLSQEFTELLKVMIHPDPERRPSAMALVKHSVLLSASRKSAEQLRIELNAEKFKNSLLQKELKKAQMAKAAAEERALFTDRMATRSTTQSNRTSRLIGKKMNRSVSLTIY
* marks the source's active call; other numbers are inactive results; · = no result given.

SMILES	PKD1 inh	Arbovirus inh	Hsp70 act	Efa HMGR inh	Wee1 stabilizer
CCCCCCCCCCCC(=O)NC(C(=O)O)C(O)c1ccccc1 (configuration not stated)	4	32*	0	0	-2
Cc1cc(OCCCCN2C(=O)NC(C)(C)C2=O)ccc1[N+](=O)[O-]	-2	5	0	2	2
Fc1ccc(-c2nc(-c3cccs3)no2)cc1	·	·	·	·	15*
Cc1ccc2nc(NC(=O)C3=NN(c4ccccc4)C(=O)CC3)sc2c1	0	60*	0	0	0
O=C1c2ccccc2C(=O)C1c1nccc2ccccc12	-5	-18	0	0	10*
CCOc1nc(N2CCOCC2)nc(N2CCOCC2)n1	-4	-2	0	-2	2
CCN=C(NCC)SC1CC(=O)N(c2ccccc2)C1=O (configuration not stated)	-7	1	0	0	-1
CCCCSc1nc(C)cc(C)c1S(=O)(=O)c1ccccc1C	27	3	0	6	1
CCN(CC)c1ccc(/C=N/NC(=O)c2ccc([N+](=O)[O-])cc2)cc1	-3	3	0	-1	2
O=C(O)C(C/C(=N/O)c1ccc(Br)cc1)P(=O)(c1ccccc1)c1ccccc1 (configuration not stated)	·	·	·	·	0
Cn1ncc([N+](=O)[O-])c1C(=O)n1nnc2ccccc21	-5	7	0	-1	27*
CC(CCc1ccccc1)NC(=O)C1CCCN(C(=O)c2cc3sccc3n2C)C1 (configuration not stated)	0	-8	0	-2	-2
O=C1C2=C(NC(=S)NC2c2ccc(Cl)cc2)NC(c2ccc(Cl)cc2)N1c1ccc(Cl)cc1 (configuration not stated)	-2	-36	0	-2	10*
C=CCN(C(=O)c1cccc(N2C(=O)C3CC=CC(C)C3C2=O)c1)c1ccccc1 (configuration not stated)	-4	30*	0	0	-2
O=C(/C=C/c1ccccc1)Nc1ccc(N2CCCCC2)cc1	-3	-2	0	-1	9.0*
CC1=C(C(=O)N2CCOCC2)C(c2cccc3ccccc23)NC(=S)N1 (configuration not stated)	-8	1	0	-5	11*
COc1cc(NC(=O)COC(=O)CNC(=O)c2ccc(C)cc2)c(C)cc1[N+](=O)[O-]	-3	5	0	1	-1
O=C(Nc1cccs1)Nc1ccc(F)cc1F	-13	7	0	-4	9.0*
CC(C)(C)C(=O)NC(=S)NCCc1ccccc1	7	-2	0	-2	-3
CCOc1cc(/C=N/NC(=O)C(C)Sc2ccccn2)ccc1O (configuration not stated)	-2	10	0	-4	-1
CN(c1ccccc1C(=O)N1CCN(Cc2ccc3c(c2)OCO3)CC1)S(C)(=O)=O	-4	6	0	-5	5
CCNC(=S)NNC(=O)CC(C)C	-8	2	0	-6	3
Cc1ccc(CNS(=O)(=O)c2ccc3c(c2)n(C)c(=O)c(=O)n3C)cc1	4	7	0	-3	10*
N#CC1=C(SCC(=O)c2ccccc2)NC2=C(C(=O)CCC2)C1c1ccco1 (configuration not stated)	5	-4	0	-4	9.8*
CCN(CC)C(=S)SSC(=S)N(CC)CC	-7	-45	1	-8	1
SMILES	PKD1 inh	Arbovirus inh	Hsp70 act	Efa HMGR inh	Wee1 stabilizer
O=C(Nc1nc(-c2ccco2)cs1)c1ccccc1	-9	62*	0	2	-1
COc1ccc(-c2[nH]ncc2CN2CCC(N3CCSCC3)CC2)c(F)c1	-10	-3	0	-3	1
CCOc1ccc(NC(=O)CN2CCN(CC(=O)Nc3cc(OC)cc(OC)c3)CC2)cc1	1	-5	0	1	13*
Cc1cccc(N/C(N)=N/c2nc(CSc3ccc(Cl)cc3)cc(=O)[nH]2)c1	·	·	·	·	11*
O=C(NC(=S)Nc1ccc(CN2CCOCC2)cc1)c1ccc(-c2cccc(Cl)c2)o1	·	·	·	·	1
Cc1ccc2nc(-c3ccc(NC(=O)CSc4nc(N)cc(=O)[nH]4)cc3)sc2c1	·	·	·	·	11*
CC(C(=O)N1CCN(C)CC1)N1C(=O)c2ccccc2C1=O (configuration not stated)	-8	-1	0	-4	-1
Cc1c(C=O)c2ccccn2c1C(=O)c1cccc([N+](=O)[O-])c1	4	7	0	2	1
COc1cc(/C=N/NC(=O)c2ccccc2)ccc1O	-4	4	0	5	5
COc1ccc(CC(=O)NNS(=O)(=O)c2ccc(F)cc2)cc1OC	-2	-2	0	-7	8.9*
